Compound activity from PubChem.
HDAC3 inhib: blocks human histone deacetylase 3 | O15379 | recombinant HDAC3, fluorogenic peptide/trypsin coupled, fluorescence | inhibition, % at 8.3 µM | 320,000 tested, 0.15% active | AID 2718; in the data active means inhibition above about 26%, passing the limit was not always enough
Target sequence (O15379 whole entry, looked up): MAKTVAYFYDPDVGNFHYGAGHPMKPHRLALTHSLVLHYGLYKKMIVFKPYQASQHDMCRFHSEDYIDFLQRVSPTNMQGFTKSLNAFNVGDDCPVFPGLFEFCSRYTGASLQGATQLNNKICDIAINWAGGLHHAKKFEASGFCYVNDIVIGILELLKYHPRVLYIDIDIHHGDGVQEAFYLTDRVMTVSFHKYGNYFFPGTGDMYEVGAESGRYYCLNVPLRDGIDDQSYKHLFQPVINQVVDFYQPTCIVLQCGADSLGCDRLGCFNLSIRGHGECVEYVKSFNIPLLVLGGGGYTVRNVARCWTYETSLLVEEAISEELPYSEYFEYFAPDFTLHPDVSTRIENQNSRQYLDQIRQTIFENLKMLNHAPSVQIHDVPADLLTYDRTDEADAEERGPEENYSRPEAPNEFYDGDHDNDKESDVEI
CR mimetic SO: yeast age-related superoxide inhibition as caloric restriction mimetic | S. cerevisiae aged cells, superoxide DHE fluorescence; stronger effect = lower value | superoxide response (% of plate mean), % at 10 µM | 330,000 tested, 0.18% active | AID 2690;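 active means superoxide response under a set limit, about three screen SD below normal, cut at about 65% in these data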;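 further: yeast aged for seven days with compound at 30 °C before DHE staining; 100% = average MFI of all compound-treated wells on the plate with controls excluded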
HIF activator: HIF pathway transcriptional activation; U2OS HRE-luciferase reporter, luminescence; normalized: DMSO 0%, desferrioxamine 100%; AID 1910; 300,000 tested, 0.32% active; activation, % at 7.5 µM (by protocol);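 active means mean activation of at least 10% of the iron chelator positive control signal, with at least half of replicates also reaching 10%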
LANA-H2A inh: blocks KSHV LANA binding to histone H2A/H2B; Q9QR71; cell-free LANA-H2A/H2B peptide, fluorescence polarization; inhibition, % (concentration not given with the values); 320,000 tested, 0.6% active; AID 2629; in the data active means inhibition mostly above about 10%, no sharp cut-off; inactive means mostly below about 6.7%
CR mimetic CP: yeast aging superoxide inhibition, cherry pick confirmation | S. cerevisiae aging, superoxide DHE fluorescence; stronger effect = lower value | shares compounds with CR mimetic SO | AID 434994 | superoxide response (% of plate), % at 10 µM | 850 tested, 1% active;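 active means superoxide signal below 65% of the plate average of sample wells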;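 further: cells aged with compound for 7 days at 30 degrees C before staining; 100% equals mean DHE fluorescence of all compound wells on the plate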
DHE fluor count: counter-screen for compounds affecting DHE oxidation and fluorescence in yeast | fluorescence response, % at 10 µM | S. cerevisiae BY4741, flow cytometry; stronger effect = lower value | 850 tested, under 10 active | AID 435000 | shares compounds with CR mimetic SO;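 active means fluorescence response below 15%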;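 further: percent of the mean fluorescence averaged over all compound wells on the plate; lower means stronger quenching of DHE signal or ROS scavenging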
* hit, by the source's call; nt = not tested or not shown. Shown are actives, neighbours in structure and some others; about 1.2% of the full set was active somewhere.

SMILES	HDAC3 inhib	CR mimetic SO	HIF activator	LANA-H2A inh	CR mimetic CP	DHE fluor count
O=c1cc(O)c2c(=O)n(-c3ccccc3)c3c(c2o1)CCCCCC3	2.2	95.7	-0.2	-5.0	nt	nt
COc1cc(NC(=O)CSc2ccc(-c3ccccn3)nn2)cc(OC)c1	-5.8	101.1	9.0	0.9	102.0	123.8
NC1=C(c2ccccc2)C(=O)NC1=O	-7.5	36.6*	-12.3	-0.1	99.1	106.2
COc1ccc(-c2nc3ccccc3c(=O)n2O)cc1	1.7	61.2*	0.7	3.8	92.0	86.1
COc1ccccc1NC(=O)CSc1ccc(-c2ccc(-n3ccnc3)cc2)nn1	9.4	99.2	1.3	-4.3	105.2	90.1
O=C(N/N=C/c1cc(Cl)ccc1O)c1cccnc1	0.6	95.5	2.8	2.5	nt	nt
Cc1ccc(N2C(=O)[C@@H]3[C@H](C2=O)[C@H]2C=CC=NN2[C@@H]3C(=O)Nc2ccc(Cl)cc2)cc1	1.8	105.1	-0.1	4.8	nt	nt
Cc1c(C(=O)O)oc2ccc(S(=O)(=O)NCc3ccc(F)cc3)cc12	1.0	74.8	0.3	8.2	nt	nt
COc1ccc(C(CNC(=O)c2ccc(S(=O)(=O)N3CCCC3)cc2)N(C)C)cc1OC (stereo unspecified)	-3.3	99.3	-0.2	-1.3	nt	nt
O=C(c1ccccc1Br)N1CCN(c2ccccc2)CC1	0.2	98.0	0.3	0.2	107.5	95.3
COc1cccc(NC(=O)C(c2ccccc2)N2CCN(c3ccccn3)CC2)c1 (stereo unspecified)	10.7	105.5	-0.4	-2.3	nt	nt
O=c1c2ccccc2nc(-c2ccccc2)n1O	0.3	78.9	-0.1	-0.9	nt	nt
COC(/C(=N/O)c1ccc(Cl)cc1)c1ccccc1 (stereo unspecified)	4.2	97.7	1.5	-7.9	nt	nt
C=CCn1c(SCC(=O)Nc2cc(C)c(Cl)cc2OC)nnc1-c1ccco1	-19.9	97.5	-0.7	3.8	103.7	97.2
COc1ccc(C)cc1NC(=O)CSc1ccc(-c2sc(C)nc2C)nn1	1.1	89.3	0.5	-4.9	nt	nt
CSc1cccc(NS(=O)(=O)c2ccccc2)c1	1.2	104.1	-0.2	-2.4	100.1	102.2
S=C(Nc1ccccc1Cl)N(CCN1CCCCC1)Cc1ccco1	1.9	91.1	0.2	3.5	nt	nt
COc1cccc(N2CCN(C(=O)CC(NC(=O)c3ccccc3)c3ccccc3)CC2)c1 (stereo unspecified)	-0.4	96.4	nt	-14.5	nt	nt
CCOc1ccccc1NC(=O)COC(=O)C(CC(C)C)N1C(=O)C2CC=CCC2C1=O (stereo unspecified)	10.9	65.1*	-0.5	4.3	110.7	88.8
COc1ccccc1C1CCN(C(=O)c2ccc(Cl)cc2)CC1	2.6	36.6*	-20.3	-3.3	96.1	101.3
O=C(C1CC(=O)N(c2ccc(Cl)cc2)C1)N1CCCCCC1 (stereo unspecified)	-5.6	101.5	3.1	3.6	nt	nt
COc1cc(SC)ccc1C(=O)N1CCN(c2ccccc2)CC1	0.3	93.7	0.5	3.7	102.3	99.4
CCCCn1c(=O)c2c(O)cc(=O)oc2c2ccccc21	2.3	43.3*	21.9*	7.1	115.0	105.4
CC(=O)NC12CC3CC(C1)CC(C(=O)Nc1c(C)n(C)n(-c4ccccc4)c1=O)(C3)C2	-5.6	62.0*	-0.4	-6.1	96.7	107.8
COc1ccc(C(=O)CSc2nc(C)cc(=O)[nH]2)cc1	5.3	118.8	0.0	-0.5	nt	nt
SMILES	HDAC3 inhib	CR mimetic SO	HIF activator	LANA-H2A inh	CR mimetic CP	DHE fluor count
O=C(O)c1ccc(Cl)c(S(=O)(=O)Nc2ccc(OCc3ccccc3)cc2)c1	-0.1	93.6	-1.1	-4.4	nt	nt
Cc1ccc(N2CCN(C(=O)c3ccccc3Br)CC2)c(C)c1	6.3	97.8	-0.4	-1.4	101.5	95.8
CC1CCN(S(=O)(=O)c2ccc(C(=O)Nc3nnc(-c4ccccn4)o3)cc2)CC1	nt	93.7	0.0	-0.9	95.6	99.4
NC(=O)c1ccccc1NS(=O)(=O)c1ccccc1	-3.7	111.1	-0.1	-3.7	101.1	91.7
CCOc1ccc(C(=O)N2CCN(c3ccccc3)CC2)cc1OCC	4.9	87.3	0.0	1.3	nt	nt
COc1ccc(-n2c(C)cc(C(=O)CN3CCCCC3)c2C)cc1	2.4	96.7	-0.1	2.8	nt	nt
Cc1nc2ccccc2c2c1C(=O)N(c1ccc(C(=O)O)cc1)C2=O	-0.5	172.6	-1.5	-2.7	nt	nt
Cc1ccc(NC(=O)c2cc(C)nc3ccccc23)cc1	-6.0	105.7	-0.9	3.6	nt	nt
CCSc1ncc(Cl)c(C(=O)Nc2ccccc2Cl)n1	5.8	92.8	1.1	1.4	108.0	101.4
CCOc1ccc(C(=O)N2CCN(c3ccccc3)CC2)cc1	2.1	97.3	1.4	-4.3	96.2	95.2
O=C(COc1ccccc1Cl)N1CCN(c2ccccn2)CC1	-2.4	103.7	-0.3	-3.7	nt	nt
COc1cc(OC)c(C(=O)OCC(=O)Nc2c(C)n(C)n(-c3ccccc3)c2=O)cc1OC	nt	101.6	nt	nt	nt	nt
O=C(NCc1nc(-c2ccc(C(F)(F)F)cc2)no1)Nc1ccc(OC(F)(F)F)cc1	18.2	110.5	-0.9	0.8	nt	nt
Cc1ccc(-c2noc(CCC(=O)N(C)c3ccccc3C)n2)cc1	-0.8	89.9	-1.5	2.2	nt	nt
CC(C)(C)NC(=O)C(c1cccs1)N(C(=O)c1csnn1)c1cccc(F)c1 (stereo unspecified)	4.3	89.1	0.0	2.0	nt	nt
CCOc1ccccc1NC(=O)NCc1ccc(F)cc1	0.2	64.5*	0.1	2.0	103.8	110.9
CC(C)CCNC(=O)CN1N=C(c2ccc(Cl)cc2)CCC1=O	-1.1	90.8	0.2	1.4	nt	nt
Cc1cccc(C(=O)OCC(=O)N2CCCC2=O)c1[N+](=O)[O-]	-2.0	96.2	-0.6	-1.5	nt	nt
C#CCSc1nnc(-c2ccc([N+](=O)[O-])cc2)o1	0.2	54.0*	0.6	5.8	72.5	92.9
N#CCc1nn(-c2ccc(Cl)cc2)c(N)c1C#N	-2.5	99.7	-0.4	6.4	nt	nt
COc1ccc(C)cc1NC(=O)CSc1ccc(-c2ccccn2)nn1	6.3	130.6	2.3	-2.2	121.8	93.3
O=C(NCCCN1CCCC1)c1ccc2c(c1)N(Cc1cccc(Cl)c1)C(=O)c1ccccc1S2=O (stereo unspecified)	-1.6	116.4	0.4	-0.1	nt	nt
CCOc1ccc(S(=O)(=O)N2CCN(C(=O)c3ccc(C)c(S(=O)(=O)N4CCOCC4)c3)CC2)cc1	0.8	105.5	nt	-3.6	nt	nt
CN(C)S(=O)(=O)c1ccc(Cl)c(NC(=O)CN2CCN(c3ccccn3)CC2)c1	nt	nt	2.3	nt	98.3	96.5
COc1ccc(NS(=O)(=O)c2c(C)cc(C)cc2C)cc1	6.6	100.2	0.0	-0.4	nt	nt
SMILES	HDAC3 inhib	CR mimetic SO	HIF activator	LANA-H2A inh	CR mimetic CP	DHE fluor count
Cc1ccc(C(=O)Nc2cc3c(oc2=O)CCCC3=O)cc1	-0.8	117.8	2.2	1.8	nt	nt
CC(=O)c1cccc(NC(=O)c2ccccc2N(Cc2ccccc2)S(C)(=O)=O)c1	-9.4	108.4	-1.4	2.5	nt	nt
Cc1ccc(NCC(=O)N=Nc2c(O)[nH]c3ccc([N+](=O)[O-])cc23)cc1	-1.2	119.3	nt	-0.1	nt	nt
CN(C)c1cccc(C(=O)NNC(=O)C23CC4CC(CC(C4)C2)C3)c1	-7.0	106.8	nt	-1.4	nt	nt
CC(C)OC(=O)CSc1nnc(-c2ccc(Cl)cc2Cl)o1	5.3	107.3	0.0	4.1	92.6	91.8
Cc1ccc(C2=NN(CC(=O)NCCN(C)C)C(=O)CC2)cc1	3.4	102.9	0.6	1.2	nt	nt
